# Tests used:
# [1] = target: T1, Ephrin type-A receptor 3 (Homo sapiens) (UniProt P29320); settings: at 10 µM
# T1 sequence (whole entry): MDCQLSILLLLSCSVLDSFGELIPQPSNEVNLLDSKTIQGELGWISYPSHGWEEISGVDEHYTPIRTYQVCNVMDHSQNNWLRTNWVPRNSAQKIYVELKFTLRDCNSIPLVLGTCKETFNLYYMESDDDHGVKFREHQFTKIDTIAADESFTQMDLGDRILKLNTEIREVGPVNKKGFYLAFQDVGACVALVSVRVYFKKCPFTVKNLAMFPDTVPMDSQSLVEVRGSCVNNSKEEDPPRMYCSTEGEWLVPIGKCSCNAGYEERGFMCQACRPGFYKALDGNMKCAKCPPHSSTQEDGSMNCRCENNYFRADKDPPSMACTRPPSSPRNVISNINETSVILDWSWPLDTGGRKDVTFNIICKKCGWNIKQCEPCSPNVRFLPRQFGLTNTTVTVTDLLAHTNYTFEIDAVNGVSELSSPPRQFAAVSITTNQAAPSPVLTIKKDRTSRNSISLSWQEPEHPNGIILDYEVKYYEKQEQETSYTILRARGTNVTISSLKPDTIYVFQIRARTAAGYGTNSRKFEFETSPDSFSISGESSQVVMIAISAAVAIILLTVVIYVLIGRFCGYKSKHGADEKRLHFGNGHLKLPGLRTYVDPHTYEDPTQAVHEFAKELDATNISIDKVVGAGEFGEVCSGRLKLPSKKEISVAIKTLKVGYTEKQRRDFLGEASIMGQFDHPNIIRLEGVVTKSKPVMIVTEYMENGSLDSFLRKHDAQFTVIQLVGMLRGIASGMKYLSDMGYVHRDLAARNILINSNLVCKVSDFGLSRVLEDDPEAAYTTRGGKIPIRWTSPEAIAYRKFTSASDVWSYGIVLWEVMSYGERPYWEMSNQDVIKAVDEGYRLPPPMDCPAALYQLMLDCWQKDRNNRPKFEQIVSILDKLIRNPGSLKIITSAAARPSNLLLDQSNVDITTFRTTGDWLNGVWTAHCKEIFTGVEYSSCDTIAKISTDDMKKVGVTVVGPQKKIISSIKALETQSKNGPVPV
# [2] = target: Ephrin type-A receptor 4 (Homo sapiens) (UniProt P54764); settings: at 1 µM
# [3] = target: Ephrin type-A receptor 4 (Homo sapiens) (UniProt P54764); settings: at 10 µM
# [4] = target: Ephrin type-A receptor 7 (Homo sapiens) (UniProt Q15375); settings: at 1 µM
# [5] = target: Ephrin type-A receptor 7 (Homo sapiens) (UniProt Q15375); settings: at 10 µM
# [6] = target: T2, Ephrin type-A receptor 8 (Homo sapiens) (UniProt P29322); settings: at 1 µM
# T2 sequence (whole entry): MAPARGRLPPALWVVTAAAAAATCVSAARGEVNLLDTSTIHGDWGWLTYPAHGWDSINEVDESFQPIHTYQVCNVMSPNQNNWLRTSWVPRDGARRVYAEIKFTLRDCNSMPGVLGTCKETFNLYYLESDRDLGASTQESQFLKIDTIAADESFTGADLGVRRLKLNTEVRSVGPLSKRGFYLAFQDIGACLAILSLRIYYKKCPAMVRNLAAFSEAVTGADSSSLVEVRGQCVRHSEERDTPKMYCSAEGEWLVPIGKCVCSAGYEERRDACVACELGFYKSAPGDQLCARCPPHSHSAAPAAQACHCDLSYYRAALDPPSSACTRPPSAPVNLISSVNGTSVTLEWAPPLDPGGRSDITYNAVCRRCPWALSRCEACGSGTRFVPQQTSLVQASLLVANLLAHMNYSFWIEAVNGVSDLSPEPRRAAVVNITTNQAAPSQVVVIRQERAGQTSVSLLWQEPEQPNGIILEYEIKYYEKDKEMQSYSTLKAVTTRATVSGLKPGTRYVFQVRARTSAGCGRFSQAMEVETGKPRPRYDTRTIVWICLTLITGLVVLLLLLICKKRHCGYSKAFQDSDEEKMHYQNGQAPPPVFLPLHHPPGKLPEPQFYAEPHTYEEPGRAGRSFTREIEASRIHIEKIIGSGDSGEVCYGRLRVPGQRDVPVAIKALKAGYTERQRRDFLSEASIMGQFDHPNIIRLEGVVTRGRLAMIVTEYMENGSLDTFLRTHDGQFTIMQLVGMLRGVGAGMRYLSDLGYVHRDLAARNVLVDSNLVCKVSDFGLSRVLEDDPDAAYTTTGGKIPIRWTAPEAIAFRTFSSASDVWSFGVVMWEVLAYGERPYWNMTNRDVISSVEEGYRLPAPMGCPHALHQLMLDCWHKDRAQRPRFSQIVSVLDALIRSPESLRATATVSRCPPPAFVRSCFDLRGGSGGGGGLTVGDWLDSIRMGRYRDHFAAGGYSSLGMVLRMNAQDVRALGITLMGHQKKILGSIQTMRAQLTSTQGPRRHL
# [7] = target: T2, Ephrin type-A receptor 8 (Homo sapiens); settings: at 10 µM
# [8] = target: T3, Ephrin type-B receptor 1 (Homo sapiens) (UniProt P54762); settings: at 1 µM
# T3 sequence (whole entry): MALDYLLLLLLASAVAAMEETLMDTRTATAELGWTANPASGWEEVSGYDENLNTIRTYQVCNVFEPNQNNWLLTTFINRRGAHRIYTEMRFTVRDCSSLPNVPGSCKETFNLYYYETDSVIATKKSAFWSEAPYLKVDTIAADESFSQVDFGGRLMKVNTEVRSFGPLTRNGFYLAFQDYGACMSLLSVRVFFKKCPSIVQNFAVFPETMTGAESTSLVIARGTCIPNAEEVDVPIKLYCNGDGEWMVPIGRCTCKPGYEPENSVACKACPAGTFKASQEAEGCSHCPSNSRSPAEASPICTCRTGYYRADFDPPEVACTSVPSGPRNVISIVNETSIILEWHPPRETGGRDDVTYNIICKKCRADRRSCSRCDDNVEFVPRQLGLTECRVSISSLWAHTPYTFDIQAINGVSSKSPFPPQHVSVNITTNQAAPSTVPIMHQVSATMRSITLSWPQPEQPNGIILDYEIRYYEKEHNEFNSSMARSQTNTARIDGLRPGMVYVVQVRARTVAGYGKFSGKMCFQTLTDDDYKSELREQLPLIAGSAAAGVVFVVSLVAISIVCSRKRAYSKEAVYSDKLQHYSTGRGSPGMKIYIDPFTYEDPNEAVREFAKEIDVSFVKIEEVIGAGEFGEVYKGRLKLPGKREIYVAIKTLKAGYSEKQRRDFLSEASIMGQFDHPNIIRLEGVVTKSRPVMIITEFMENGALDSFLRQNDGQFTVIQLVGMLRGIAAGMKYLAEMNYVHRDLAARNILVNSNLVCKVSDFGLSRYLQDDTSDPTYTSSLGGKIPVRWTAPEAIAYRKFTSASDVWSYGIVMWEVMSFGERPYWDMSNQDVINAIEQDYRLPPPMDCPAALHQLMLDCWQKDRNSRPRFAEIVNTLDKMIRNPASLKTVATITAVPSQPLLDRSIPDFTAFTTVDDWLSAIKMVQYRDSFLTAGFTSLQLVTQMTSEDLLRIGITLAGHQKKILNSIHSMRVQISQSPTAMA
# [9] = target: T3, Ephrin type-B receptor 1 (Homo sapiens); settings: at 10 µM
# [10] = target: T4, Ephrin type-B receptor 3 (Homo sapiens) (UniProt P54753); settings: at 1 µM
# T4 sequence (whole entry): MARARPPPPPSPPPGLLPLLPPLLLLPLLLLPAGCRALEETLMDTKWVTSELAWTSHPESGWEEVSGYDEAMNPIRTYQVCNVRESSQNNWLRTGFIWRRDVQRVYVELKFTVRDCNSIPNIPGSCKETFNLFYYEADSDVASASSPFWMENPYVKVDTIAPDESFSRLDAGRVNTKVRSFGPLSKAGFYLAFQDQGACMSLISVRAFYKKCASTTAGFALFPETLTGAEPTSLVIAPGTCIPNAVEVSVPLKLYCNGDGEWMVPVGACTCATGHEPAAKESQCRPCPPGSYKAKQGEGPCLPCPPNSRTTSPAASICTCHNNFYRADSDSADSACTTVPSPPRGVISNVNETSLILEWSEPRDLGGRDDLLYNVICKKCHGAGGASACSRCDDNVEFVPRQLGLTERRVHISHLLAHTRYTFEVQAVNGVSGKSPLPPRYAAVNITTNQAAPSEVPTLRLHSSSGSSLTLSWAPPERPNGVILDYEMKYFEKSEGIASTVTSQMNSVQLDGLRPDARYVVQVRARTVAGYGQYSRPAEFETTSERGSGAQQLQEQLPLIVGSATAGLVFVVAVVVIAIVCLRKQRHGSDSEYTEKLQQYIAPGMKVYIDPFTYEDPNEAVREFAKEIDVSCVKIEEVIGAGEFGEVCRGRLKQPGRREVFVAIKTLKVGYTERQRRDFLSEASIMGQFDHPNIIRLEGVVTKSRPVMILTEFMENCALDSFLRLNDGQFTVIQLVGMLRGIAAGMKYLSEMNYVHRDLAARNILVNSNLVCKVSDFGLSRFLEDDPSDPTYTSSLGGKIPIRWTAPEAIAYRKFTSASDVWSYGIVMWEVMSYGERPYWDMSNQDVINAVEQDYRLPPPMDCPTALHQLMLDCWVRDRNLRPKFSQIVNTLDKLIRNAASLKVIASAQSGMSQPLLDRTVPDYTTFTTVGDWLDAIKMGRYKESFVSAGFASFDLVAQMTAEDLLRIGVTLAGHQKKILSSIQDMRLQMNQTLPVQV
# [11] = target: T4, Ephrin type-B receptor 3 (Homo sapiens); settings: at 10 µM
# [12] = target: Receptor tyrosine-protein kinase erbB-4 (Homo sapiens) (UniProt Q15303); settings: at 1 µM
# [13] = target: Receptor tyrosine-protein kinase erbB-4 (Homo sapiens) (UniProt Q15303); settings: at 10 µM
# [14] = target: Focal adhesion kinase 1 (Homo sapiens) (UniProt Q05397); settings: at 1 µM
# Focal adhesion kinase 1 (Homo sapiens), sequence (Q05397 2-1052 limits assumed): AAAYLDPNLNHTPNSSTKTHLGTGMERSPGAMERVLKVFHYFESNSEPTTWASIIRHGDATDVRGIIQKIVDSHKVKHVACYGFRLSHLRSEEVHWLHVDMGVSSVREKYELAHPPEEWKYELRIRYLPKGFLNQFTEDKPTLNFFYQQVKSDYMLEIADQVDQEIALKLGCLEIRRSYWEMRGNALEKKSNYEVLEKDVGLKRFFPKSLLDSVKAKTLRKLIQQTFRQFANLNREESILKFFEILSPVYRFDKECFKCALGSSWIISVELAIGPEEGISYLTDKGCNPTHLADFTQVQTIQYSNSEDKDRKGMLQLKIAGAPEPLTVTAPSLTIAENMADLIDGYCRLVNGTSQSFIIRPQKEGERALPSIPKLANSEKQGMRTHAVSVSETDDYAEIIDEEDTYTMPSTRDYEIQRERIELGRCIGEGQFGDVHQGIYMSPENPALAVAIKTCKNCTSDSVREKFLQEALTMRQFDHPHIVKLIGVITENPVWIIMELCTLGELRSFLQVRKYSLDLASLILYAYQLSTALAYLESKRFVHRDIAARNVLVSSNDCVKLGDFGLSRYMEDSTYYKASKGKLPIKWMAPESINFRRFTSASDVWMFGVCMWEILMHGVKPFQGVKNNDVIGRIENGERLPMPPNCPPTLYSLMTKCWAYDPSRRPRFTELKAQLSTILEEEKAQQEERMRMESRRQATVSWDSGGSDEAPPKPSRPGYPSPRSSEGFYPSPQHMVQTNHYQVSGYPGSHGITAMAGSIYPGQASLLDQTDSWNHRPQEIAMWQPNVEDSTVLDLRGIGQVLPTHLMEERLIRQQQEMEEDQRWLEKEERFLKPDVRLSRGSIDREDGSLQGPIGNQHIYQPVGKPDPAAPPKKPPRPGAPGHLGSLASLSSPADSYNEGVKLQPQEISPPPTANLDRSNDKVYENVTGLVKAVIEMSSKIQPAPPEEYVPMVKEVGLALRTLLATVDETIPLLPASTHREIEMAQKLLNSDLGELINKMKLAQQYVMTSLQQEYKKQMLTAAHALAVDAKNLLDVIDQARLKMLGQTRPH
# Receptor tyrosine-protein kinase erbB-4 (Homo sapiens), sequence (Q15303 whole entry): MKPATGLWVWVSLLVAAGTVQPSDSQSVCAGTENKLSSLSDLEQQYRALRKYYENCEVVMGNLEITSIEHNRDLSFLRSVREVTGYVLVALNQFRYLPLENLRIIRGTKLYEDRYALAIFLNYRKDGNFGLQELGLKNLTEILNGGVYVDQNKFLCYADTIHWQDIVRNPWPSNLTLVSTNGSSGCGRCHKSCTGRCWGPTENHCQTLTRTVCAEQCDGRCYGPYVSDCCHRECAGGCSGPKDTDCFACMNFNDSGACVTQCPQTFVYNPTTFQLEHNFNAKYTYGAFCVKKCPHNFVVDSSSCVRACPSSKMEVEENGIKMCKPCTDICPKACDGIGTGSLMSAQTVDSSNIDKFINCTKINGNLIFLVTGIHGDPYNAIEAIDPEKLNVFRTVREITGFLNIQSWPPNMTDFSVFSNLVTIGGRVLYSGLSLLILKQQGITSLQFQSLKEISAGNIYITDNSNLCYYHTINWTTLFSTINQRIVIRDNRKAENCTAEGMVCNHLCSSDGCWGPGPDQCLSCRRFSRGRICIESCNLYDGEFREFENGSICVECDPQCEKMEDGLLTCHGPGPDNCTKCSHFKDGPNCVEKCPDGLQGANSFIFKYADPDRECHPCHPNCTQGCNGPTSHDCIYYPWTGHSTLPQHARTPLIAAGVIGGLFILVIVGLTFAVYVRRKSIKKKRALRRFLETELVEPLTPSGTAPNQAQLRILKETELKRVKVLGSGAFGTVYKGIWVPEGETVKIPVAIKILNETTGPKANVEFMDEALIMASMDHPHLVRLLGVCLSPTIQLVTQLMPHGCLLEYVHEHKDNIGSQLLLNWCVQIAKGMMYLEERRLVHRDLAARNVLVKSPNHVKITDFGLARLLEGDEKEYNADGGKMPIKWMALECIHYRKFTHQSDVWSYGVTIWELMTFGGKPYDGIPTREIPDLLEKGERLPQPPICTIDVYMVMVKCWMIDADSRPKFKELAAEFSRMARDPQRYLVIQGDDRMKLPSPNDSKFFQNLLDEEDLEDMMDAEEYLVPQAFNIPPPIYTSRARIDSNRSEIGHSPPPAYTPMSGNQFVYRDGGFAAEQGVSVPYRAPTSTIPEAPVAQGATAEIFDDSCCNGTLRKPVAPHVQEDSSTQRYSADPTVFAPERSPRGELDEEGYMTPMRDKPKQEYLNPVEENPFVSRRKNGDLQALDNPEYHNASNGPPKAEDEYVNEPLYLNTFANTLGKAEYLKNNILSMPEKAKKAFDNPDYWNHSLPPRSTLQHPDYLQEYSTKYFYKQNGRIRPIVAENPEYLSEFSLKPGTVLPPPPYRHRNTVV
# Ephrin type-A receptor 4 (Homo sapiens), sequence (P54764 whole entry): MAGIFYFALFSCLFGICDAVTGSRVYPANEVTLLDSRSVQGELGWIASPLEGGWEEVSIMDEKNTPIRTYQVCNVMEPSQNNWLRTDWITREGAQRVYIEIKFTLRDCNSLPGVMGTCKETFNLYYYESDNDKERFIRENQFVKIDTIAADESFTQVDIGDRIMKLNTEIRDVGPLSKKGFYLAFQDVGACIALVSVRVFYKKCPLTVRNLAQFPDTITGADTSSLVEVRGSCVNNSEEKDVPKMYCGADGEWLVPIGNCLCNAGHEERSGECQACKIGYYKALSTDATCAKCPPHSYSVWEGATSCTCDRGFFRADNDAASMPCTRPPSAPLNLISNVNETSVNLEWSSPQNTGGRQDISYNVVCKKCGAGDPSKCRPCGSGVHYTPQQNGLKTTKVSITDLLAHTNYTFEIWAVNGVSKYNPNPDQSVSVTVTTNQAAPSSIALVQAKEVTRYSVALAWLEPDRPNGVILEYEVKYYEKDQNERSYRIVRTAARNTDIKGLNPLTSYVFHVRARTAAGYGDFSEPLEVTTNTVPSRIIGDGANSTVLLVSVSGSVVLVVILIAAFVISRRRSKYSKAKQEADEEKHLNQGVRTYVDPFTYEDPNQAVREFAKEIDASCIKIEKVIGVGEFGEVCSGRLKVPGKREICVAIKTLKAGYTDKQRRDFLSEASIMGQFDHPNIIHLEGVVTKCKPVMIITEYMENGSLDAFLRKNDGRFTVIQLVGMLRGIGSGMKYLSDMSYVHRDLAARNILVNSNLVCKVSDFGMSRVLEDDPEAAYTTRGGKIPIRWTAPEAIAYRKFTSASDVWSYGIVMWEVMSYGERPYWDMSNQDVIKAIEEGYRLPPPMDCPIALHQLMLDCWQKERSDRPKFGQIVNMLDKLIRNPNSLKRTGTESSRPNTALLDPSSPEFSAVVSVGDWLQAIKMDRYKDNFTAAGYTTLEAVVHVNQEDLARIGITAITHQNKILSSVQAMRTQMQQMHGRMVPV
# Ephrin type-A receptor 7 (Homo sapiens), sequence (Q15375 28-998 limits assumed): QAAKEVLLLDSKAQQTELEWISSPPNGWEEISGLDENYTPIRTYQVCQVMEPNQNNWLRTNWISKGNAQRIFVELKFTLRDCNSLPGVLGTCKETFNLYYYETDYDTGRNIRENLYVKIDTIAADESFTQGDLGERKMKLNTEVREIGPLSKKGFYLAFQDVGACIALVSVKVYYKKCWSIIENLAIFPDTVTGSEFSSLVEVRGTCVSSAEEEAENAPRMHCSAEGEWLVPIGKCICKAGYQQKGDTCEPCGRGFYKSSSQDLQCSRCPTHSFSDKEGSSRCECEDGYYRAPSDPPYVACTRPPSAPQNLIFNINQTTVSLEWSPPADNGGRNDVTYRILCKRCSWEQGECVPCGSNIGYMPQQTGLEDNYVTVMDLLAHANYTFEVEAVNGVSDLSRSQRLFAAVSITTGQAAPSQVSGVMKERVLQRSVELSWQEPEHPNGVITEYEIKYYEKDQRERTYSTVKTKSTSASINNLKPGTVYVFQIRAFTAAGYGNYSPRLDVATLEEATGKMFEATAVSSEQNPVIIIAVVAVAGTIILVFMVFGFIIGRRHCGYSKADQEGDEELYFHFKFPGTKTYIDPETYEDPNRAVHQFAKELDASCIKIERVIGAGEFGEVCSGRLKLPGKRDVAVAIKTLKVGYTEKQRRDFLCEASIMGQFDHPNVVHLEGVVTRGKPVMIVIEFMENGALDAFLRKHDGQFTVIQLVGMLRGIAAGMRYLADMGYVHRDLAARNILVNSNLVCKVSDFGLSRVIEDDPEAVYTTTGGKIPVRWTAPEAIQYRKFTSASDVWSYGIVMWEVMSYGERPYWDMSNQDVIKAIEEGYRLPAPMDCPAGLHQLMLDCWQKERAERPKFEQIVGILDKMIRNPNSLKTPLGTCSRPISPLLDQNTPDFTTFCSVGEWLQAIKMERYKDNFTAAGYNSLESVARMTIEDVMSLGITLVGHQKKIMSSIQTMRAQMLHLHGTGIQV
compound,measurement,setting,value
O=C1Nc2ccc(Cl)cc2/C1=C/c1cc(Cl)c(O)c(Cl)c1,residual activity,[1],54%
same,residual activity,[2],99%
same,residual activity,[3],90%
same,residual activity,[4],92%
same,residual activity,[5],71%
same,residual activity,[6],90%
same,residual activity,[7],79%
same,residual activity,[8],94%
same,residual activity,[9],86%
same,residual activity,[10],113% (inactive)
same,residual activity,[11],115%
same,residual activity,[12],91%
same,residual activity,[13],76%
same,residual activity,[14],115%
